Experimental data: PubChem BioAssay (Tox21)
Several values for one entry are separate records, joined by “and”; a condition that tells them apart may be missing. Identical values can stand only once. Records with an inconclusive call do not appear. Activity calls are given as the source filed them. Unless noted, calls follow the shape of the dose curve; as a rule, active = well fitted curve in the direction sought with a large enough effect in the repeat runs; inconclusive = weak or mixed curves; inactive = no such curve, though single readings can be large; an effect the other way counts as inactive or inconclusive.

Assays:
[1] = qHTS assay to identify small molecule agonists of the hypoxia (HIF-1) signaling pathway - cell viability counter screen (AID 1224844; calls by dose curve; also: nearly all actives have a fitted effect of over 50% in size; also: potency is read from the fitted curve at half-maximal effect); details: HRE-bla ME-180 viability, CellTiter-Glo luminescence, 17 h; series mostly up to 76.8 µM
Outline: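 HRE-bla ME-180; 0.5% dFBS; cpd 17 h, 37C, 5% CO2; CellTiter-Glo lum., 30 min RT, post-FRET read, same wells.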

[2] = qHTS assay to identify small molecule agonists of H2AX (AID 1224845; active = well fitted activation curve with a large enough effect in the signal ratio in the repeat runs, not every such curve was filed as active; the % refers to the signal ratio; also: potency is read from the fitted curve at half-maximal effect); details: CHO-K1 phospho-H2AX Ser139 HTRF, 3 h; series mostly up to 154 µM
Outline: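 Wild-type CHO-K1 cells plated overnight, then exposed 3 hr at 37C to compounds at 15 concentrations (0.76% DMSO). Lysed, then HTRF anti-pH2AX(S139)-cryptate/anti-H2AX-d2 detection after 24 hr at room temperature; emissions 665 and 620 nm.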

[3] = qHTS assay to identify small molecule agonists of H2AX - cell viability counter screen (AID 1224847; calls by dose curve; also: nearly all actives have a fitted effect of over 30% in size; also: potency is read from the fitted curve at half-maximal effect; as to activity change, negative = cytotoxicity: top concentration of the series differs between compounds); details: CHO-K1 viability, CellTiter-Glo luminescence, 3 h; series mostly up to 154 µM
Outline: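 We seed wild-type CHO-K1 cells overnight, treat them for 3 hr at 37C with compounds in 15-concentration series, and quantify remaining viability by CellTiter-Glo luminescence.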

[4] = qHTS assay to identify small molecule antagonists of the estrogen related receptor (ERR) signaling pathway from Tox21 library (AID 1224848); details: ERR reporter cell line, luciferase antagonist mode, 18 h; series mostly up to 92.4 µM; also: nearly all actives have a fitted effect of over 50% in size; also: potency is read from the fitted curve at half-maximal effect
Outline: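 Tox21 10K compounds in DMSO tested for ERR pathway antagonism in NTP's ERR cell line; 18 h, 37 C exposure; ONE-Glo luminescence.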

[5] = qHTS assay to identify small molecule agonists of the estrogen related receptor (ERR) signaling pathway from Tox21 library (AID 1224849; calls by dose curve; also: nearly all actives have a fitted effect of over 15% in size); details: ERR reporter cell line, ONE-Glo luciferase, 18 h; at 92.4 µM (top of the series) unless noted
Outline: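 Tox21 compounds tested for ERR agonism in an NTP reporter cell line: 18 h treatment at 37 C, then ONE-Glo luminescence.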

[6] = qHTS RealTime-Glo MT Cell Viability Assay in HepG2 cells - 24 hour (AID 1224867); details: RealTime-Glo luminescence; series mostly up to 76.8 µM; also: nearly all actives have a fitted effect of over 50% in size; also: potency is read from the fitted curve at half-maximal effect
Outline: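 Cells + NanoLuc/prosubstrate dispensed (600 cells/well) → 5 h at 37 C/5% CO2 → compounds in DMSO transferred → 40 h incubation at 37 C, luminescence read at 0, 8, 16, 24, 32, 40 h.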

[7] = qHTS RealTime-Glo MT Cell Viability Assay in HEK293 cells - 32 hour (AID 1224868); details: RealTime-Glo luminescence; series mostly up to 76.8 µM; also: nearly all actives have a fitted effect of over 50% in size; also: potency is read from the fitted curve at half-maximal effect; as to activity change, negative = cytotoxic: top concentration of the series differs between compounds
Outline: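 Tox21 10K qHTS, HEK293, 600 cells/well, RealTime-Glo reagent co-dispensed with cells; 5 h preincubation, compound by pintool, 37 C, luminescence at 0–40 h.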

[8] = A CellTox Green Cytotoxicity Assay to monitor cytotoxicity in HEK293 cells - 0 hour (AID 1224869); details: CellTox Green fluorescence; series mostly up to 76.8 µM; also: nearly all actives have a fitted effect of over 50% in size
Outline: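 Tox21 screen in HEK293: membrane-impermeant cyanine dye fluoresces on binding dead-cell DNA; compound pinned 5 h post-seeding, plates held at 37 C, signal read repeatedly through 40 h.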

[9] = qHTS RealTime-Glo MT Cell Viability Assay in HepG2 cells - 40 hour (AID 1224870); details: RealTime-Glo luminescence; series mostly up to 76.8 µM; also: nearly all actives have a fitted effect of over 50% in size; also: potency is read from the fitted curve at half-maximal effect
Outline: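 HepG2 cells mixed with RealTime-Glo MT reagents (NanoLuc plus cell-permeant prosubstrate) were seeded at 600 cells/well, incubated 5 h at 37 C/5% CO2, then pinned with compounds in DMSO; nonlytic luminescence tracked viability during 40 h treatment.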
% is scaled to controls: 0 for no effect and ±100 for the full control effect.

O=C(O)C(F)(F)C(F)(F)C(F)(F)C(F)(F)C(F)(F)C(F)(F)C(F)(F)C(F)(F)C(F)(F)F
inactive: Potency [2] | Potency [3] | Potency [4] | activity change, positive = activation [5] 3.44% | Potency [6] | Potency [7] | Potency [8] | Potency [9]
active: Potency [1] 13.8 µM

COc1c(C(C)(C)C)cc([N+](=O)[O-])c(C)c1[N+](=O)[O-]
inactive: Potency [1] | Potency [2] | Potency [3] | Potency [6] | Potency [7] | Potency [8] | Potency [9]

Cc1ccc2ccccc2c1
inactive: Potency [1] | Potency [2] | Potency [3] | Potency [4] | activity change, positive = activation [5] -0.842% | Potency [7] | Potency [8] | Potency [9]

Brc1ccccc1
inactive: Potency [1] | Potency [2] | Potency [3] | Potency [6] | Potency [7] | Potency [8] | Potency [9]

c1ccc(CN2CCNCC2)cc1
inactive: Potency [1] | Potency [2] | Potency [3] | Potency [7] | Potency [8] | Potency [9]

CC(=O)CCC(C)=O
inactive: Potency [1] | Potency [2] | Potency [3] | Potency [6] | Potency [7] | Potency [8]

C=CCN1CC[C@]23c4c5ccc(O)c4O[C@H]2C(=O)CC[C@@]3(O)[C@H]1C5
inactive: Potency [1] | Potency [2] | Potency [3] | Potency [4] | activity change, positive = activation [5] -6.24% [at 42.5 µM] | Potency [6] | Potency [7] | Potency [8] | Potency [9]

Cn1cc[n+](C)c1 (tested in a mixture with another compound)
inactive: Potency [1] | Potency [2] | Potency [3] | Potency [6] | Potency [7] | Potency [8] | Potency [9]

O=C(CBr)Nc1ccc(Cl)cc1C(=O)c1ccccc1F
inactive: Potency [1] | Potency [2] | Potency [3] | Potency [4] | activity change, positive = activation [5] -13.3% [at 42.5 µM] | Potency [6] | Potency [7] | Potency [8] | Potency [9]

C(=NC1CCCCC1)=NC1CCCCC1
active: Potency [3] 25.5 µM and 14.2 µM | Potency [4] 13.7 µM | Potency [6] 13.9 µM and 12.3 µM | Potency [7] 22 µM and 21.9 µM | Potency [9] 12.4 µM and 12.3 µM
inactive: Potency [1] | Potency [2] | activity change, positive = activation [5] -50.9% and -60.1% | Potency [8]

CCCCOC(=O)c1ccccc1C(=O)OCc1ccccc1
inactive: Potency [1] | Potency [2] | Potency [3] | Potency [4] | activity change, positive = activation [5] 3.01% | Potency [6] | Potency [8] | Potency [9]

C=CC(=O)OCC(C)C
inactive: Potency [1] | Potency [2] | Potency [3] | Potency [4] | activity change, positive = activation [5] 5.29% | Potency [6] | Potency [7] | Potency [8] | Potency [9]

CC(=O)c1cc2c(cc1C)C(C)(C)C(C)CC2(C)C (centres undefined)
active: Potency [1] 43.6 µM | Potency [2] 101 µM | Potency [3] 89.8 µM
inactive: Potency [6] | Potency [7] | Potency [8] | Potency [9]

O=[N+]([O-])c1ccccc1CCl
inactive: Potency [1] | Potency [2] | Potency [3] | Potency [6] | Potency [7] | Potency [8] | Potency [9]

CCOC(=O)COc1cc(-c2nn(C)c(OC(F)F)c2Cl)c(F)cc1Cl
inactive: Potency [1] | Potency [2] | Potency [3] | Potency [4] | activity change, positive = activation [5] 3.17% | Potency [6] | Potency [7] | Potency [8] | Potency [9]

O=[N+]([O-])c1ccc(F)c([N+](=O)[O-])c1
active: Potency [1] 12.4 µM | Potency [3] 57.2 µM | Potency [4] 43.7 µM
inactive: Potency [2] | activity change, positive = activation [5] -38.2% | Potency [6] | Potency [8] | Potency [9]

CCOP(=O)(OCC)Oc1ccc([N+](=O)[O-])cc1
active: Potency [4] 13.9 µM and 12.2 µM
inactive: Potency [1] | Potency [2] | Potency [3] | activity change, positive = activation [5] -65.4% and -61.8% | Potency [7] | Potency [8] | Potency [9]

C[N+](C)(C)CCCl
inactive: Potency [1] | Potency [2] | Potency [3] | Potency [4] | activity change, positive = activation [5] 3.38% | Potency [7] | Potency [8]

Cc1cc(=O)[nH]o1
inactive: Potency [1] | Potency [2] | Potency [3] | Potency [6] | Potency [7] | Potency [8] | Potency [9]

CCC(C)(NC(=O)c1cc(Cl)c(C)c(Cl)c1)C(=O)CCl (centres undefined)
inactive: Potency [2] | activity change, positive = activation [5] -68.6% | Potency [8]
active: Potency [1] 34.9 µM | Potency [3] 114 µM | Potency [4] 9.75 µM | Potency [6] 49.3 µM | Potency [7] 19.6 µM | Potency [9] 49.3 µM

NCC(CC(=O)O)c1ccc(Cl)cc1 (centres undefined)
inactive: activity change, negative = cytotoxicity [1] -2.38% [at 0.29 µM] | activation (H2AX phosphorylation) [2] 0.429% [at 0.582 µM] | activity change, negative = cytotoxicity [3] -1.04% [at 0.582 µM] | activity, negative = inhibition [4] 4.98% [at 0.349 µM] | activity change, positive = activation [5] 2.78% [at 0.349 µM] | activity change, negative = cytotoxic [7] 7.97% [at 0.29 µM] | cytotoxicity [8] -11.1% [at 0.29 µM] | activity change, negative = cytotoxic [9] -1.34% [at 0.29 µM]
